Results taken from PubChem BioAssay (EPA / NIEHS).
Activity calls are given as the source filed them. Rule for the calls: active = hit-call score of the fitted dose curve at least 0.9, where 1 is the maximum; inactive = score below 0.9.

Columns and labels:
[1] = molecular target: Bile acid receptor (Homo sapiens) (UniProt Q96RI1); experiment: ATG_IR1_CIS: Attagene CIS-FACTORIAL HepG2 Assay for human Nuclear Receptor Subfamily 1 Group H Member 4 (NR1H4), IR1 submotif (AID 2282946); details: IR1 reporter transcription, actives raise or lower the signal
Method in brief: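 HepG2 cells transiently transfected with multiplexed cis-element reporter units read endogenous transcription factor activity. After 24 h compound exposure, reporter mRNA was quantified by RT-PCR, fluorescent labelling, HpaI digestion and capillary electrophoresis; bidirectional fitting versus DMSO baseline.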

[2] = ATG_ISRE_CIS: Attagene CIS-FACTORIAL HepG2 Assay for human Interferon Regulatory Factor 1 (IRF1) binding to an Interferon-Stimulated Response Element (ISRE) (AID 2282948); details: HepG2 ISRE cis-reporter (Attagene), mRNA transcription readout; actives raise or lower the signal
Method in brief: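 Read-out: fluorescent RT-PCR products resolved by capillary electrophoresis, reporting endogenous transcription factor activity via ISRE-driven reporter mRNA in transfected HepG2 cells dosed for 24 h; gain or loss fitted relative to DMSO.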

[3] = ATG_M_32_CIS: Attagene CIS-FACTORIAL HepG2 Assay for M32 Transcription Factor (Internal Marker) (AID 2282949); details: HepG2 Attagene cis-factorial M32 reporter, mRNA; actives raise or lower the signal;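 note: background control marker of the multiplexed CIS panel rather than a real target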
Method in brief: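 Using DMSO as baseline, bidirectional curve fits were applied to reporter mRNA signals. These came from transiently transfected HepG2 cells exposed for 24 h, with RNA analysed by RT-PCR, FAM primer extension, HpaI digestion and CE.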

[4] = ATG_M_06_CIS: Attagene CIS-FACTORIAL HepG2 Assay for M06 Transcription Factor (Internal Marker) (AID 2282950); details: HepG2 Attagene CIS-FACTORIAL M06 internal marker reporter; actives raise or lower the signal
Method in brief: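 One of many multiplexed endpoints: HepG2 reporter mRNA after 24 h dosing, detected by RT-PCR and capillary electrophoresis fluorescence; gain or loss of signal analysed against DMSO.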

[5] = molecular target: Hypoxia-inducible factor 1-alpha (Homo sapiens) (UniProt Q16665); experiment: ATG_HIF1a_CIS: Attagene CIS-FACTORIAL HepG2 Assay for human Hypoxia Inducible Factor 1 (HIF1A) (AID 2282951); details: HepG2 Attagene cis-factorial HIF1a reporter transcription; actives raise or lower the signal
Method in brief: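 HepG2 cells transiently transfected with multiple cis-regulated reporter transcription units measure endogenous transcription factor activity. After 24 h exposure, reporter mRNA is quantified by RT-PCR with 6-FAM labelling, HpaI digestion and capillary electrophoresis. Bidirectional fitting against DMSO.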

[6] = molecular target: Hepatocyte nuclear factor 6 (Homo sapiens) (UniProt Q9UBC0); experiment: ATG_HNF6_CIS: Attagene CIS-FACTORIAL HepG2 Assay for human Hepatocyte Nuclear Factor 6 (HNF6) (AID 2282952); details: HepG2 Attagene cis-factorial HNF6 reporter transcription; actives raise or lower the signal
Method in brief: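 Readout: fluorescent reporter-transcript fragments resolved by capillary electrophoresis after RT-PCR, reflecting endogenous factor activity in transfected HepG2. Exposure 24 h. Gain or loss of signal fitted bidirectionally against DMSO.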

[7] = molecular target: Heat shock factor protein 1 (Homo sapiens) (UniProt Q00613); experiment: ATG_HSE_CIS: Attagene CIS-FACTORIAL HepG2 Assay for human Heat Shock Transcription Factor 1 (HSE) (AID 2282953); details: HepG2 HSE cis-reporter, Attagene RNA transcription; actives raise or lower the signal
Method in brief: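 Using HepG2 with transfected cis-driven reporter constructs, compound effects on endogenous factor activity are scored as reporter mRNA change at 24 h. Detection: RT-PCR, HpaI digestion, capillary electrophoresis; bidirectional fitting to DMSO.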

[8] = ATG_MRE_CIS: Attagene CIS-FACTORIAL HepG2 Assay for human Metal Responsive Element (MRE) (AID 2282954); details: HepG2 MRE cis-reporter transcription, Attagene multiplex; actives raise or lower the signal
Method in brief: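 Multiplexed cis-reporter assay in human HepG2 liver cells, 24 h incubation with test chemical. Reporter transcripts measured by RT-PCR and capillary electrophoresis; values from bidirectional curve fitting versus DMSO.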

[9] = ATG_PBREM_CIS: Attagene CIS-FACTORIAL HepG2 Assay for human Phenobarbital-responsive Enhancer Module (PBREM) (AID 2282955); details: HepG2 PBREM cis-reporter, Attagene multiplexed transcription; actives raise or lower the signal
Method in brief: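 HepG2 cells transiently transfected with multiple cis-regulated reporter units measure endogenous transcription factor activity; 24 h compound exposure. Reporter mRNA quantified by RT-PCR, fluorescent labelling, HpaI digestion and capillary electrophoresis; bidirectional fit versus DMSO.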

[10] = ATG_GRE_CIS: Attagene CIS-FACTORIAL HepG2 Assay for human Glucocorticoid Response Elements (GRE) (AID 2282947); details: HepG2 GRE cis-reporter, Attagene multiplex mRNA; actives raise or lower the signal
Method in brief: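 Multiplexed cis-reporter mRNA induction, HepG2, 24 h post-dose. RT-PCR, FAM-labelled, HpaI-digested amplicons by CE. Bidirectional fit vs DMSO.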

Measured: AC50

Bile acid receptor (Homo sapiens), sequence (Q96RI1 whole entry, looked up): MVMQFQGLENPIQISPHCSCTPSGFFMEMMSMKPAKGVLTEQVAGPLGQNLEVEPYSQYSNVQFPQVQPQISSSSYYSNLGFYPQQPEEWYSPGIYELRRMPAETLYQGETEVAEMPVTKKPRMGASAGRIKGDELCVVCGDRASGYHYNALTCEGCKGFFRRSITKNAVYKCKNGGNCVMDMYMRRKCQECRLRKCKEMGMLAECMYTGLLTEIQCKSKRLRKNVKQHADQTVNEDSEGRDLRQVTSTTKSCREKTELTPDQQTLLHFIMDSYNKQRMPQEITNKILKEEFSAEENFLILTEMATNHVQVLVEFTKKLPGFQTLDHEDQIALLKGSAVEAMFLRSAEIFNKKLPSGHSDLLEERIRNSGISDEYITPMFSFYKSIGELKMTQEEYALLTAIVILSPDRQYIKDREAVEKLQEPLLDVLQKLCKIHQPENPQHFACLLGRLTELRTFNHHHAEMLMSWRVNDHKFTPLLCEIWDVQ
Hypoxia-inducible factor 1-alpha (Homo sapiens), sequence (Q16665 whole entry, looked up): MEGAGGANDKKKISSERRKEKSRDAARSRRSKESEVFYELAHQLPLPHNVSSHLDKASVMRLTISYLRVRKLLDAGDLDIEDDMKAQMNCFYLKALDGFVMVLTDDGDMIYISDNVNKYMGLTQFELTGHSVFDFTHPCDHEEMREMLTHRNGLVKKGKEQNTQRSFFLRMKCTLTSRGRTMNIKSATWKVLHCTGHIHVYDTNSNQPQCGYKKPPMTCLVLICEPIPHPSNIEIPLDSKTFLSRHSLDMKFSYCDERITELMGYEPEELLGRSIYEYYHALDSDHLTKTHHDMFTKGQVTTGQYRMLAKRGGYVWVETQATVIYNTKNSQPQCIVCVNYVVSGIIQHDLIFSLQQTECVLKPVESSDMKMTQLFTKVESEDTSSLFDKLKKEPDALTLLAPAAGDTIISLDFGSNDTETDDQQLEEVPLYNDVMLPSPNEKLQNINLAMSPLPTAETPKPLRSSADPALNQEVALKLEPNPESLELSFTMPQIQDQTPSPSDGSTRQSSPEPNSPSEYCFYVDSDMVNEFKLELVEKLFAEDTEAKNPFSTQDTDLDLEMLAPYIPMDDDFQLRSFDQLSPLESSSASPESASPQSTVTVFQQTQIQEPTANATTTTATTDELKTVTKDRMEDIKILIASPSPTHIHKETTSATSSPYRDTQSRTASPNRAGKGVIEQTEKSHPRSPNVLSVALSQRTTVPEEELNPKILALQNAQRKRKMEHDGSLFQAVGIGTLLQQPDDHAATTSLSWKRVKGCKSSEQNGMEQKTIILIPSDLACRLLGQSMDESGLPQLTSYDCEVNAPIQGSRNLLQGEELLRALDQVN
Hepatocyte nuclear factor 6 (Homo sapiens), sequence (Q9UBC0 whole entry, looked up, the tested form may be a part): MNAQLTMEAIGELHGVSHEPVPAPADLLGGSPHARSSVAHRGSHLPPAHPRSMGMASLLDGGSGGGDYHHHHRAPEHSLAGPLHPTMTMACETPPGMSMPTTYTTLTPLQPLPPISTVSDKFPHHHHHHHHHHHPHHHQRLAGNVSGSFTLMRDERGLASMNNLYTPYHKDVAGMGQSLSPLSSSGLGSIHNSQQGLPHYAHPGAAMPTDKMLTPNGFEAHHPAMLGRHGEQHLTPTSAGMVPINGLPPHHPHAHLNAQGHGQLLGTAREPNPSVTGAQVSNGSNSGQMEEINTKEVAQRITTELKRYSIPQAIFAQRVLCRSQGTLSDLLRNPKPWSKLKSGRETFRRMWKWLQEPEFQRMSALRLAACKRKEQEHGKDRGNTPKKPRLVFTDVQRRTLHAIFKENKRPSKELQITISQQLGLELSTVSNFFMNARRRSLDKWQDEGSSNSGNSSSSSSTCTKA
Heat shock factor protein 1 (Homo sapiens), sequence (Q00613 whole entry, looked up): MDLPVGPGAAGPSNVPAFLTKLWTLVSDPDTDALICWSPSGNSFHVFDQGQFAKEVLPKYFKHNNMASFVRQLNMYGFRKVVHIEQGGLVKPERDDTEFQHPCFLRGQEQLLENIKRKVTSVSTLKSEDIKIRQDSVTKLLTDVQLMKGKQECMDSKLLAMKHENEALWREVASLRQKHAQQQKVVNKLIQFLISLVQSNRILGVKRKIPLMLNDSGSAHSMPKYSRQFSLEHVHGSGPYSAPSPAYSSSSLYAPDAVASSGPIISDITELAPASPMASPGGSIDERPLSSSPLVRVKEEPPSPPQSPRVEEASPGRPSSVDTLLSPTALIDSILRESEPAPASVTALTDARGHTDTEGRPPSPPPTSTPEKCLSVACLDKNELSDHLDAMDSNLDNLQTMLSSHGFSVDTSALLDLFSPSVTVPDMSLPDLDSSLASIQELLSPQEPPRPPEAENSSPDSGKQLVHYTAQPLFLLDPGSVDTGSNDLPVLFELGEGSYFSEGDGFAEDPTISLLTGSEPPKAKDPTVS

COC(C)(C)CC(C)=O
not listed: [10]
inactive: all other assays above

CCOc1ccc(NC(=O)CC(C)O)cc1 (centres undefined)
not listed: [9] | [10]
inactive: all other assays above

NCC1CCCC(CN)C1 (centres undefined)
not listed: [2]
inactive: all other assays above

CCCCCCOC(=O)C(C)C
not listed: [9] | [10]
inactive: all other assays above

O=C(CC(=O)c1ccccc1)c1ccccc1
inactive: [1] | [3] | [4]
active: [2] 95.9 µM | [5] 33.5 µM | [6] 145 µM | [7] 145 µM | [8] 136 µM

C#CC(C)N(C)C(=O)Nc1ccc(Cl)cc1 (centres undefined)
not listed: [8] | [9] | [10]
inactive: all other assays above

CC1(C)C2=CCCC(C)(C)[C@]23CC[C@H]1C3
not listed: [3] | [8] | [10]
inactive: all other assays above

O=C(CS)OCCOC(=O)CS
active: [2] 57.8 µM
not listed: [10]
inactive: all other assays above

Cc1cccc(Nc2ccccc2)c1
active: [1] 42.5 µM | [7] 162 µM | [8] 135 µM
not listed: [10]
inactive: all other assays above

COS(=O)(=O)O
inactive: [1] | [2] | [5] | [6] | [9]

C[N+](C)(C)CCCCCC[N+](C)(C)C
not listed: [3] | [5] | [10]
inactive: all other assays above

CCCCCCC(=O)c1ccccc1
not listed: [10]
inactive: all other assays above

CC(=O)C(C)O (centres undefined)
not listed: [10]
inactive: all other assays above

CCCCCC(=O)CC
not listed: [3] | [10]
inactive: all other assays above

OCc1ccc(Cl)cc1Cl
not listed: [4] | [10]
inactive: all other assays above

CCOC(=O)COC(=O)c1cc(Oc2ccc(C(F)(F)F)cc2Cl)ccc1[N+](=O)[O-]
not listed: [10]
inactive: all other assays above

COc1cc([C@@H]2c3cc4c(cc3[C@@H](O[C@@H]3O[C@@H]5CO[C@@H](C)O[C@H]5[C@H](O)[C@H]3O)[C@H]3COC(=O)[C@H]23)OCO4)cc(OC)c1O
not listed: [10]
inactive: all other assays above

CS(=O)(=O)c1ccc(C2=C(c3ccccc3)C(=O)OC2)cc1
not listed: [10]
inactive: all other assays above

C=CC(=O)OCCC#N
active: [1] 58.1 µM | [2] 70 µM | [5] 56.6 µM | [7] 170 µM | [8] 86.2 µM
inactive: [3] | [4] | [6] | [9]

c1ccc(CCc2ccccc2)cc1
not listed: [3] | [8] | [10]
inactive: all other assays above

COc1ccccc1[N+](=O)[O-]
not listed: [10]
inactive: all other assays above

C[Si]1(C)O[Si](C)(C)O[Si](C)(C)O1
not listed: [4] | [10]
inactive: all other assays above

COc1ccc(CCN2CCC(Nc3nc4ccccc4n3Cc3ccc(F)cc3)CC2)cc1
not listed: [3] | [5] | [10]
inactive: all other assays above

CCCCCCCCCC(=O)OC
not listed: [10]
inactive: all other assays above

CCN(CC)C(=O)N(CC)CC
not listed: [10]
inactive: all other assays above

CN(C)CCOC(C)(c1ccccc1)c1ccccn1 (centres undefined)
not listed: [5] | [10]
inactive: all other assays above

CCc1cc(Cc2cc(CC)cc(C(C)(C)C)c2O)c(O)c(C(C)(C)C)c1
active: [2] 17.4 µM | [5] 16.7 µM | [7] 18.5 µM | [8] 18.1 µM
not listed: [10]
inactive: all other assays above

OCCCCC(O)CO (centres undefined)
active: [5] 23.2 µM
not listed: [4] | [9] | [10]
inactive: all other assays above
